Source: PubChem BioAssay (NCATS)
Several values for one entry are separate records, joined by “and”; a condition that tells them apart may be missing. Equal values may be shown once. Inconclusive results are not listed.

test: qHTS Assay for Lipid Storage Modulators (AID 1519); details: Drosophila S3 cells, BODIPY lipid droplet/cell ratio, laser cytometry; measured here: lipid channel max response; cells loaded with oleic acid
Summary of the method: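 Cells seeded at 5,000 per well were treated with compounds over a concentration series and loaded with oleic acid (400 uM, as added). Lipid droplet fluorescence (488 nm excitation, 500-530 nm channel) was read by laser-scanning cytometry and normalized to 20 uM Triacsin C.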

**Q.** Which max response does the source give for O=c1[nH]c2cc(Cl)c(Cl)cc2[nH]c1=O here?
**A.** -51.3%

**Q.** For Oc1ccc(C2CNCc3sccc32)cc1O (stereo unspecified), which max response is on record?
**A.** 25.8%

**Q.** With O=C(OCc1ccccc1)c1ccccc1 as the molecule, how does the max response read?
**A.** 6.88%

**Q.** With Nc1cc(-c2ccncc2)c[nH]c1=O as the molecule, how does the max response read?
**A.** 9.64%

**Q.** With O=S(=O)(c1cccc2c(I)cccc12)N1CCCNCC1 as the molecule, how does the max response read?
**A.** -5.07%

**Q.** Which max response does the source give for C=CC(N)CCC(=O)O (stereo unspecified) here?
**A.** 19.4%

**Q.** For O=C(c1cc(O)c(O)c([N+](=O)[O-])c1)c1ccccc1F, which max response is on record?
**A.** -15.8%

**Q.** Which max response does the source give for NC(CCCP(=O)(O)O)C(=O)O (stereo unspecified) here?
**A.** -9.55%

**Q.** Which max response does the source give for O=C(O)Cc1ccc(-c2ccccc2)cc1 here?
**A.** -5.4%

**Q.** For Fc1cccc(/C=N/N=C/c2cccc(F)c2)c1, which max response is on record?
**A.** -14.5%

**Q.** With Cn1c(=O)c2[nH]c(-c3ccccc3)nc2n(C)c1=O as the molecule, how does the max response read?
**A.** 55.6%

**Q.** Which max response does the source give for CN1C2CCC1CC(OC(=O)C(O)c1ccccc1)C2 (stereo unspecified) here?
**A.** 28.9%

**Q.** For O=c1[nH]c2ccccc2n1CCCN1CCN(C(c2ccccc2)c2ccccc2)CC1, which max response is on record?
**A.** 44%

**Q.** With Nc1ccc(C(=O)O)c(O)c1 as the molecule, how does the max response read?
**A.** 14%

**Q.** With CCCCCCCCCCCCCCCCCC(=O)NCC(COP(=O)([O-])OCC[N+](C)(C)C)OCC (stereo unspecified) as the molecule, how does the max response read?
**A.** 12.1%

**Q.** For COc1cc2nc(N3CCN(C(=O)OCc4ccccc4)C(C(=O)NC(C)(C)C)C3)nc(N)c2cc1OC (stereo unspecified), which max response is on record?
**A.** 39.8%

**Q.** For COc1cc(NC(C)CCCN)c2ncccc2c1 (stereo unspecified), which max response is on record?
**A.** 28.1%

**Q.** Which max response does the source give for N[C@H](CCCP(=O)(O)O)C(=O)O here?
**A.** -5.72% and -16.1%

**Q.** With Cc1c(N)c(=O)n(-c2ccccc2)n1C as the molecule, how does the max response read?
**A.** 6.06% and 9.92%

**Q.** Which max response does the source give for O=c1cc(-c2ccccc2)oc2c(O)c(O)ccc12 here?
**A.** -5.87%

**Q.** For CCCCCCOc1ccccc1C(N)=O, which max response is on record?
**A.** 24%

**Q.** Which max response does the source give for Cc1c(Nc2ncccc2C(=O)O)cccc1C(F)(F)F here?
**A.** -11.1%

**Q.** Which max response does the source give for O=C(O)c1cc(=O)c2c(Cl)cc(Cl)cc2[nH]1 here?
**A.** 22.3% and 11.7%

**Q.** For NCCSSCCN, which max response is on record?
**A.** 16.2%

**Q.** For CCCN(CC1CC1)c1nc(C)nc(Nc2c(Cl)cc(Cl)cc2Cl)c1Cl, which max response is on record?
**A.** -15.8%

**Q.** With OC[C@H]1O[C@@H](n2cnc3c(NC4CCCCC4)ncnc32)[C@H](O)[C@@H]1O as the molecule, how does the max response read?
**A.** -24.5%

**Q.** For CN1CCC[C@H]1c1cccnc1, which max response is on record?
**A.** 10.7% and -7.32%

**Q.** Which max response does the source give for N=C(N)N here?
**A.** 23.8%

**Q.** For COc1cccc(OC)c1OCCNCC1COc2ccccc2O1 (stereo unspecified), which max response is on record?
**A.** 14.3% and -62.3%

**Q.** Which max response does the source give for COc1cc(C(O)CO)ccc1OS(=O)(=O)O (stereo unspecified) here?
**A.** -37%

**Q.** With CCCCCCCCCCCCCCCCCCNC(=O)OCC(COP(=O)([O-])OCC[n+]1ccsc1)OC (stereo unspecified) as the molecule, how does the max response read?
**A.** -15%

**Q.** Which max response does the source give for Oc1c(Br)cc(Br)c2cccnc12 here?
**A.** 3.22%

**Q.** Which max response does the source give for CC(C(=O)O)c1ccc(C(=O)c2cccs2)cc1 (stereo unspecified) here?
**A.** 31%

**Q.** With N[C@@H](CC(=O)O)C(=O)O as the molecule, how does the max response read?
**A.** -3.65% and 51.4%

**Q.** Which max response does the source give for CN1CCc2cc(O)c(O)cc2C(c2ccccc2)C1 (stereo unspecified) here?
**A.** 29.5%

**Q.** For CCCSc1ccc2nc(NC(=O)OC)[nH]c2c1, which max response is on record?
**A.** -10.3% and -11.2%
